Source: PubChem
Only some compounds are listed: those with a hit (about 2.4% of all), similar ones and a draw of the others.
Wnt bcat act – activates Wnt/beta-catenin signaling in a reporter cell assay. activator, plate reader. activation, % at 9.35 µM. 1.2% of 300,000 active; in the data active = activation above about 30%, passing the limit was not always enough
miR122 inh – inhibitors of miR-122 in Huh7 cells; Huh7 miR-122 Renilla luciferase sensor, 48 h; neutral wells = 0, positive control = 100; activation (reporter increase), % at 12.5 µM; 0.3% of 340,000 active; AID 602342;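 active = mean replicate activation score at least 90 and every replicate individually at or above 90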;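 also: higher luciferase means less miR-122 activity so hits act as miR-122 inhibitors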
GSIS activator – GLuc luminescence reporter in INS-1E cells, primary screen for activators of glucose-dependent secretion of insulin | INS-1E GLuc reporter insulin secretion, 2-3 h | activation, % at 16.6 µM | 0.61% of 370,000 active;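 active = lowest replicate activation of at least 40%, so every replicate reaches that level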
MITF act – MITF TRPM1 promoter activation in melanoma cells. SK-MEL-5 TRPM1-promoter luciferase, 24 h; % of positive control, neutral wells = 0. 0.75% of 300,000 active. AID 588334. activation, % at 12.5 µM;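 active = mean activation of at least 80% with every replicate also reaching 80%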
Dyrk1A ADPGlo – Dyrk1A (rat) kinase inhibition | Q63470 | ADP-Glo luminescence, NFATc1 peptide | inhibition, % at 12.5 µM | 0.43% of 310,000 active
NSD2 HMT inh – NSD2 (human) methyltransferase inhibition. NSD2 peptide methylation, AlphaScreen, 120 min. AID 743445. inhibition, % at 12.5 µM. 0.54% of 310,000 active. O96028
Numbers stand for hits; . = inactive; ? = inconclusive; / = no result given. Rule as the data show it, unless noted: active = inhibition above about 50%; inactive = the rest.

SMILES	Wnt bcat act	miR122 inh	GSIS activator	MITF act	Dyrk1A ADPGlo	NSD2 HMT inh
COc1ccc(NC(=O)N2CCCCN3[C@H](CO)[C@@H](c4ccc(C5=CCCC5)cc4)[C@H]3C2)cc1	/	.	/	/	/	/
O=[N+]([O-])c1c(Nc2cccc(O)c2)cc(Cl)c2nonc12	.	/	97	/	.	.
Cc1c(C(=O)OC2CCCC2)[nH]c2c1C(=O)CC(c1ccco1)C2 (stereo not drawn)	.	?	.	.	.	/
COc1ccc(C[C@H]2CCc3cnnn3COC[C@@H](C)NC2=O)cc1	/	/	.	/	/	/
CC(=O)N1c2c(cc(Br)cc2S(=O)(=O)NCc2ccccc2)CC1C (stereo not drawn)	.	124.6	.	.	.	.
O=C(O)C[C@H]1CC[C@@H](NC(=O)c2ccccc2F)[C@@H](CO)O1	/	/	.	/	/	/
COc1ccc(-n2c(SCC(=O)c3c(N)n(C)c(=O)n(C)c3=O)nc3ccccc32)cc1	/	.	/	/	.	/
CCC(=O)c1ccc(OCc2ccccc2)c(OC)c1	/	.	.	100.5	.	.
O=C(N/N=C/c1ccc(F)cc1)c1ccccc1	34	/	.	.	/	.
CC(C)(C)NCC(=O)N/N=C/c1ccc(OCc2ccccc2)cc1	.	/	.	87	.	.
COCC(=O)N1CC[C@@H]2[C@@H](CO)Nc3ccc(-c4ccc(C#N)cc4)cc3[C@@H]21	/	.	.	/	/	/
O=C(C[C@H]1C=C[C@@H](NS(=O)(=O)c2cccc(F)c2)[C@@H](CO)O1)NCc1ccc2c(c1)OCO2	/	/	.	/	/	/
O=C(COc1ccccc1)Nc1ccc(Cl)c(-c2nc3ncccc3o2)c1	.	.	/	.	.	.
CCOC(=O)N1N=C(CC)CC1(O)C(F)(F)F (stereo not drawn)	34	.	/	.	.	.
Oc1ccccc1-c1nnc(COc2ccc(Cl)cc2Cl)o1	?	.	.	96	/	/
COc1ccc(NS(=O)(=O)c2cc3c(cc2C)N(C)CCO3)cc1	.	95	.	/	.	/
O=C(C[C@@H]1C[C@@H]2c3cc(NC(=O)CC4CC4)ccc3O[C@@H]2[C@@H](CO)O1)NCCc1ccccc1	/	.	.	/	/	/
N#CCSc1nc2ccccc2c(=O)n1CC1CCCC1	.	.	43.7	.	.	.
Cc1ccc(C(=O)NCCc2ccc(F)cc2)s1	42.5	.	.	89.4	/	.
COc1ccc(-c2nc3ccccc3c(=O)n2CCCN2CCOCC2)cc1	.	.	.	.	.	.
O=C(O)CN=C(NS(=O)(=O)c1ccc(Cl)cc1)c1ccc(F)cc1	.	/	.	.	.	.
CCC(=O)N[C@@H]1CC[C@@H](CCn2cc(C3CC3)nn2)O[C@@H]1CO	/	/	.	/	/	/
O=C(C1CCC(C(=O)N2CCc3ccccc32)CC1)N1CCc2ccccc21 (stereo not drawn)	/	.	/	.	.	/
Cc1ccc(C(=O)c2sc3nc4c(cc3c2N)CCC4)cc1	33	.	74	125	.	.
COc1ccc(N=Nc2cc(C)ccc2O)cc1	53.8	/	.	.	.	.
SMILES	Wnt bcat act	miR122 inh	GSIS activator	MITF act	Dyrk1A ADPGlo	NSD2 HMT inh
CC(=O)c1sc(N/N=C/c2cccc(O)c2)nc1C	.	.	.	92.9	.	/
COc1cccc(C(=O)COC(=O)c2cccs2)c1	39.3	/	.	.	.	.
COc1ccccc1-c1cnc2c(c1)C(=O)N([C@H](C)CO)C[C@H](C)[C@H](CN(C)Cc1cncnc1)O2	/	.	.	/	/	/
O=C1c2ccccc2S(=O)(=O)N1CC1CC(c2ccccc2Cl)=NO1 (stereo not drawn)	93.4	.	.	94.2	.	.
CC[N+]1(C)CCC(O)(c2ccc(OC)cc2)C(C(=O)c2ccc(OC)cc2)C1 (stereo not drawn)	.	/	213.5	.	/	.
CCOc1ccc(N/C=C/C(=O)c2ccc(C)cc2)c([N+](=O)[O-])c1	/	.	.	88.3	.	.
Cc1ccc(CN2CCSc3ccc(C(=O)NCc4cccnc4)cc32)cc1	.	155.4	.	.	.	.
CCCC(=O)Nc1ccc2c(c1)C(=O)N(C)[C@@H]1CC[C@@H](CC(=O)NCCc3ccccc3)O[C@@H]1CO2	/	.	.	/	/	/
O=C(O)c1cc2c(s1)-c1ccccc1CC2	.	.	.	.	/	.
CO[C@H]1CN(C)C(=O)c2ccc(NS(=O)(=O)c3cn(C)cn3)cc2OC[C@H](C)NC[C@@H]1C	/	/	.	/	/	/
CCN1[C@H](C(=O)NCCN2CCCCC2)[C@@H](CO)[C@@H]2Cn3c(ccc(-c4ccc(OC)cc4)c3=O)[C@@H]21	/	/	.	/	/	/
COc1cc(/C=N/NC(=O)c2ccncc2)ccc1OCC(=O)Nc1ccccc1	.	/	.	99.0	.	.
CC(=O)N(C)C[C@@H]1Oc2cc(C#CC3CC3)ccc2S(=O)(=O)N([C@H](C)CO)C[C@H]1C	/	.	.	/	/	/
O=C(/C=C/c1ccc(O)cc1)c1ccccc1	37.7	.	.	.	.	.
CCNC(=O)NC(=O)C(C)OC(=O)c1oc2ccccc2c1CSC1CCCCC1 (stereo not drawn)	/	.	108.0	.	.	.
O=C(Nc1sc2c(c1C(=O)NCc1ccco1)CCCC2)c1ccc2c(c1)OCO2	.	.	.	100	.	.
[O-]/[N+](=C\C=C\c1ccccc1)c1ccccc1	.	.	.	94	.	.
Cc1cc(=O)c2ccccc2s1	.	.	.	.	.	.
CN1CCN(C(=O)C[C@@H]2C[C@H]3c4cc(NC(=O)C5CCC5)ccc4O[C@H]3[C@H](CO)O2)CC1	/	.	.	/	/	/
Cc1noc(C)c1NC(=O)Nc1ccc2c(c1)C(=O)N([C@H](C)CO)C[C@H](C)[C@H](CN(C)S(=O)(=O)c1ccc(F)cc1)O2	/	.	.	/	/	/
CCCn1c2ccccc2c2nnc(SCCN3CCOCC3)nc21	.	.	/	.	.	.
CCOc1ccc(CCNC(=O)COC(=O)c2nc(Cl)ccc2Cl)cc1OCC	.	/	43.7	.	.	.
C(=N\Nc1nc(-c2ccccc2)cs1)/c1ccncc1	.	/	.	.	.	.
CSc1ccc(/C=N/NC(=O)c2ccc(C)c(C)c2)cc1	.	.	.	.	.	.
O=S(=O)(c1ccc(Cl)s1)N1CCCc2cccc(O)c21	38.8	.	/	/	.	.
SMILES	Wnt bcat act	miR122 inh	GSIS activator	MITF act	Dyrk1A ADPGlo	NSD2 HMT inh
CCc1nnc(NS(=O)(=O)c2ccc(NC(=O)c3cccc(Cl)c3)cc2)s1	.	.	.	109	.	.
CS(=O)(=O)N(Cc1ccc(Cl)cc1)c1ccc(C(=O)NCCC2=CCCCC2)cc1	/	.	80	.	.	.
COc1ccc(NC(=O)Nc2ccc3c(c2)C(=O)N([C@H](C)CO)C[C@@H](C)[C@@H](CN(C)C(=O)Nc2ccc(C(F)(F)F)cc2)O3)cc1	/	.	.	/	/	/
Cc1occc1C(=O)N/N=C/c1ccccc1[N+](=O)[O-]	44	.	/	/	.	.
CCC(=O)N1[C@H](CO)[C@H](c2ccccc2)C12CN(C(=O)c1cnccn1)C2	/	/	.	/	/	/
CS(=O)(=O)NN1C(=O)c2ccccc2NC1c1ccccc1F (stereo not drawn)	.	.	.	.	.	.
